# According to PubChem BioAssay AID1159580 (chemical genetic matrix, 2015):
# The whole screen tested about 5,500 compounds, of which about 2,000 (36%) were called active. Another 18% or so got no clear call; they are omitted. The list shows a part of the results. A number with no mark means an inactive call. No stated cut-off is given here; in the data, active means normalized growth mostly below about 0.91 (no sharp cut-off); inconclusive means no clear call, values can overlap the other calls; inactive means mostly above about 0.92.
# Assay: chemical genetic growth profiling, strain panel (AID 1159580);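 further: tested at 20 µM; growth read once vehicle control cultures reached saturation at 30 °C; 1 = growth at the plate median or of vehicle wells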
# Details: growth OD
smiles,measurement,setting,value
C[C@@H]1CC[C@H]2[C@@H](C)C(=O)O[C@@H]3O[C@@]4(C)CC[C@@H]1[C@]32OO4,normalized growth,"S. cerevisiae deletion strains, locus YKL009W, strain mrt4, stronger effect = lower value",0.986
same,normalized growth,"S. cerevisiae deletion strains, locus YKL068W, stronger effect = lower value",0.914 (active)
same,normalized growth,"S. cerevisiae deletion strains, locus YKL085W, strain MDH1 (second series), stronger effect = lower value",0.906 (active)
same,normalized growth,"S. cerevisiae deletion strains, locus YKL085W, strain MDH1, stronger effect = lower value",0.906 (active)
same,normalized growth,"S. cerevisiae deletion strains, locus YKL160W, strain elf1, stronger effect = lower value",0.874 (active)
same,normalized growth,"S. cerevisiae deletion strains, locus YKL190W, strain CNB1, stronger effect = lower value",0.856 (active)
same,normalized growth,"S. cerevisiae deletion strains, locus YKR001C, strain vps1, stronger effect = lower value",0.692 (active)
same,normalized growth,"S. cerevisiae deletion strains, locus YKR026C, strain gcn3, stronger effect = lower value",0.953
same,normalized growth,"S. cerevisiae deletion strains, locus YKR091W, strain srl3, stronger effect = lower value",0.949
same,normalized growth,"S. cerevisiae deletion strains, locus YLL001W, strain dnm1, stronger effect = lower value",0.824 (active)
same,normalized growth,"S. cerevisiae deletion strains, locus YLL026W, stronger effect = lower value",0.876 (active)
same,normalized growth,"S. cerevisiae deletion strains, locus YLL041C, strain sdh2, stronger effect = lower value",0.946
same,normalized growth,"S. cerevisiae deletion strains, locus YLR027C, strain aat2, stronger effect = lower value",0.865 (active)
same,normalized growth,"S. cerevisiae deletion strains, locus YLR039C, strain RIC1, stronger effect = lower value",0.353 (active)
same,normalized growth,"S. cerevisiae deletion strains, locus YLR058C, strain SHM2, stronger effect = lower value",0.852 (active)
same,normalized growth,"S. cerevisiae deletion strains, locus YLR102C, strain apc9, stronger effect = lower value",0.94
same,normalized growth,"S. cerevisiae deletion strains, locus YLR113W, strain HOG1, stronger effect = lower value",0.698 (active)
same,normalized growth,"S. cerevisiae deletion strains, locus YLR221C, strain rsa3, stronger effect = lower value",0.812 (active)
same,normalized growth,"S. cerevisiae deletion strains, locus YLR258W, strain gsy2, stronger effect = lower value",0.918
same,normalized growth,"S. cerevisiae deletion strains, locus YLR262C, strain YPT6 (second series), stronger effect = lower value",0.375 (active)
same,normalized growth,"S. cerevisiae deletion strains, locus YLR262C, strain YPT6, stronger effect = lower value",0.364 (active)
same,normalized growth,"S. cerevisiae deletion strains, locus YLR268W, strain sec22, stronger effect = lower value",0.822 (active)
same,normalized growth,"S. cerevisiae deletion strains, locus YLR320W, strain mms22, stronger effect = lower value",0.674 (active)
same,normalized growth,"S. cerevisiae deletion strains, locus YLR330W, strain CHS5, stronger effect = lower value",0.879 (active)
same,normalized growth,"S. cerevisiae deletion strains, locus YLR342W, strain FKS1 (second series), stronger effect = lower value",0.82
same,normalized growth,"S. cerevisiae deletion strains, locus YLR342W, strain FKS1, stronger effect = lower value",0.885 (active)
same,normalized growth,"S. cerevisiae deletion strains, locus YLR357W, strain rsc2, stronger effect = lower value",1.02
same,normalized growth,"S. cerevisiae deletion strains, locus YLR370C, strain arc18, stronger effect = lower value",0.897 (active)
same,normalized growth,"S. cerevisiae deletion strains, locus YLR371W, strain rom2, stronger effect = lower value",0.929
same,normalized growth,"S. cerevisiae deletion strains, locus YLR384C, strain iki3, stronger effect = lower value",0.949
same,normalized growth,"S. cerevisiae deletion strains, locus YLR418C, strain cdc73, stronger effect = lower value",0.614 (active)
same,normalized growth,"S. cerevisiae deletion strains, locus YML016C, strain PPZ1, stronger effect = lower value",0.915 (active)
same,normalized growth,"S. cerevisiae deletion strains, locus YML032C, strain rad52, stronger effect = lower value",0.798 (active)
same,normalized growth,"S. cerevisiae deletion strains, locus YML120C, strain ndi1, stronger effect = lower value",0.839 (active)
same,normalized growth,"S. cerevisiae deletion strains, locus YML124C, strain tub3, stronger effect = lower value",0.936
same,normalized growth,"S. cerevisiae deletion strains, locus YMR058W, strain fet3, stronger effect = lower value",0.742 (active)
same,normalized growth,"S. cerevisiae deletion strains, locus YMR078C, strain ctf18, stronger effect = lower value",0.882 (active)
same,normalized growth,"S. cerevisiae deletion strains, locus YMR125W, strain sto1, stronger effect = lower value",0.925
same,normalized growth,"S. cerevisiae deletion strains, locus YMR129W, stronger effect = lower value",0.899 (active)
same,normalized growth,"S. cerevisiae deletion strains, locus YMR205C, strain PFK2, stronger effect = lower value",0.779 (active)
same,normalized growth,"S. cerevisiae deletion strains, locus YMR223W, strain ubp8, stronger effect = lower value",0.878 (active)
same,normalized growth,"S. cerevisiae deletion strains, locus YMR231W, strain pep5, stronger effect = lower value",0.928 (active)
same,normalized growth,"S. cerevisiae deletion strains, locus YMR263W, strain SAP30, stronger effect = lower value",0.81 (active)
same,normalized growth,"S. cerevisiae deletion strains, locus YMR307W, strain GAS1, stronger effect = lower value",0.651
same,normalized growth,"S. cerevisiae deletion strains, locus YNL067W, strain RPL9B, stronger effect = lower value",0.86 (active)
same,normalized growth,"S. cerevisiae deletion strains, locus YNL071W, strain lat1, stronger effect = lower value",0.705 (active)
same,normalized growth,"S. cerevisiae deletion strains, locus YNL128W, strain TEP1, stronger effect = lower value",0.757 (active)
same,normalized growth,"S. cerevisiae deletion strains, locus YNL153C, strain GIM3, stronger effect = lower value",0.811 (active)
same,normalized growth,"S. cerevisiae deletion strains, locus YNL183C, strain NPR1, stronger effect = lower value",0.748 (active)
same,normalized growth,"S. cerevisiae deletion strains, locus YNL209W, strain ssb2, stronger effect = lower value",0.867 (active)
same,normalized growth,"S. cerevisiae deletion strains, locus YNL233W, strain BNI4, stronger effect = lower value",0.81 (active)
same,normalized growth,"S. cerevisiae deletion strains, locus YNL248C, strain rpa49, stronger effect = lower value",0.902
same,normalized growth,"S. cerevisiae deletion strains, locus YNL250W, strain rad50, stronger effect = lower value",0.87 (active)
same,normalized growth,"S. cerevisiae deletion strains, locus YNL271C, strain bni1, stronger effect = lower value",0.883 (active)
same,normalized growth,"S. cerevisiae deletion strains, locus YNL298W, strain CLA4, stronger effect = lower value",0.861 (active)
same,normalized growth,"S. cerevisiae deletion strains, locus YNL307C, strain MCK1, stronger effect = lower value",0.754 (active)
same,normalized growth,"S. cerevisiae deletion strains, locus YNL322C, strain KRE1 (second series), stronger effect = lower value",0.904 (active)
same,normalized growth,"S. cerevisiae deletion strains, locus YNL322C, strain KRE1, stronger effect = lower value",0.857 (active)
same,normalized growth,"S. cerevisiae deletion strains, locus YNR049C, strain mso1, stronger effect = lower value",0.94
same,normalized growth,"S. cerevisiae deletion strains, locus YNR052C, strain pop2, stronger effect = lower value",0.842 (active)
same,normalized growth,"S. cerevisiae deletion strains, locus YOL006C, strain TOP1, stronger effect = lower value",0.605
same,normalized growth,"S. cerevisiae deletion strains, locus YOL012C, strain htz1",0.461
same,normalized growth,"S. cerevisiae deletion strains, locus YOL147C, strain pex11, stronger effect = lower value",0.869 (active)
same,normalized growth,"S. cerevisiae deletion strains, locus YOR001W, strain rrp6, stronger effect = lower value",0.855 (active)
same,normalized growth,"S. cerevisiae deletion strains, locus YOR061W, strain CKA2, stronger effect = lower value",0.92
same,normalized growth,"S. cerevisiae deletion strains, locus YOR069W, strain VPS5, stronger effect = lower value",0.911 (active)
same,normalized growth,"S. cerevisiae deletion strains, locus YOR070C, strain gyp1, stronger effect = lower value",0.814 (active)
same,normalized growth,"S. cerevisiae deletion strains, locus YOR080W, strain dia2, stronger effect = lower value",0.926
same,normalized growth,"S. cerevisiae deletion strains, locus YOR083W, strain WHI5, stronger effect = lower value",0.822 (active)
same,normalized growth,"S. cerevisiae deletion strains, locus YOR106W, strain vam3, stronger effect = lower value",0.784 (active)
same,normalized growth,"S. cerevisiae deletion strains, locus YOR136W, strain idh2, stronger effect = lower value",0.93
same,normalized growth,"S. cerevisiae deletion strains, locus YOR144C, strain elg1, stronger effect = lower value",0.927 (active)
same,normalized growth,"S. cerevisiae deletion strains, locus YOR184W, strain ser1, stronger effect = lower value",0.705 (active)
same,normalized growth,"S. cerevisiae deletion strains, locus YOR231W, strain MKK1, stronger effect = lower value",0.745 (active)
same,normalized growth,"S. cerevisiae deletion strains, locus YOR265W, strain rbl2, stronger effect = lower value",0.913 (active)
same,normalized growth,"S. cerevisiae deletion strains, locus YOR270C, strain vph1, stronger effect = lower value",0.633 (active)
same,normalized growth,"S. cerevisiae deletion strains, locus YOR290C, strain snf2, stronger effect = lower value",0.847 (active)
same,normalized growth,"S. cerevisiae deletion strains, locus YOR316C, strain cot1, stronger effect = lower value",0.94
same,normalized growth,"S. cerevisiae deletion strains, locus YPL051W, strain arl3, stronger effect = lower value",0.818 (active)
same,normalized growth,"S. cerevisiae deletion strains, locus YPL078C, strain atp4, stronger effect = lower value",0.796 (active)
same,normalized growth,"S. cerevisiae deletion strains, locus YPL106C, strain sse1, stronger effect = lower value",0.894
same,normalized growth,"S. cerevisiae deletion strains, locus YPL240C, strain hsp82, stronger effect = lower value",0.949
same,normalized growth,"S. cerevisiae deletion strains, locus YPL241C, strain CIN2, stronger effect = lower value",0.924 (active)
same,normalized growth,"S. cerevisiae deletion strains, locus YPL256C, strain CLN2, stronger effect = lower value",0.704 (active)
same,normalized growth,"S. cerevisiae deletion strains, locus YPR119W, strain clb2, stronger effect = lower value",0.927 (active)
same,normalized growth,"S. cerevisiae deletion strains, locus YPR141C, strain kar3, stronger effect = lower value",0.907 (active)
same,normalized growth,"S. cerevisiae deletion strains, locus YPR163C, strain tif3, stronger effect = lower value",0.958
same,normalized growth,"S. cerevisiae deletion strains, locus YPR167C, strain met16, stronger effect = lower value",0.909 (active)
same,normalized growth,"S. cerevisiae deletion strains, strain wtn01, stronger effect = lower value",0.818 (active)
same,normalized growth,"S. cerevisiae strains, strain wild type, stronger effect = lower value",0.852 (active)
